# Bioassay records from PubChem BioAssay.
# The full list was thinned out, with hits kept by preference.
# KDM5B inh: KDM5B demethylase inhibition; Potency, µM (highest dose often 57.7 µM), hits mostly inhibitors; hit rate 2.6% among 220,000; KDM5B demethylase, FDH-coupled NADH fluorescence (FDH is formaldehyde dehydrogenase); Q9UGL1; active means well fitted inhibition curve with a large enough effect; further: nearly all actives have a fitted effect of over 70% in size
#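 Compound dilutions met 200 nM (final) KDM5BΔAP for 10 min at room temperature before substrate addition. The substrate mix held 12.5 µM H3K4me3 with cofactors 25 µM α-ketoglutarate and 50 µM Fe²⁺. NADH signal gain over 30 min defined activity.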
# Numbers stand for hits; 0 = inactive.
SMILES,KDM5B inh
CC(=O)OCC1OC(Oc2ccc(C(=O)Cc3ccc4c(c3)OCCO4)c(O)c2)C(OC(C)=O)C(OC(C)=O)C1OC(C)=O (stereo not given),0
Cc1noc(-c2ccn3c(CNC(=O)c4ccc(Cl)cc4)nnc3c2)n1,0
COC(=O)c1ccc(CN2C(=O)[C@@H]3C[C@@H](O)CN3C3(CNC3)C2=O)cc1,0
COc1ccc(NC(=O)Nc2ccc(C)n(CC(=O)O)c2=O)cc1,0
O=C(Cc1c[nH]c2ncc(-c3cccnc3)cc12)NCc1ccccc1,0
CC1(C(=O)NCc2ccc(Cl)cc2)CCCCC(=O)N1 (stereo not given),0
Cc1nn2c(c1-c1ccccc1-c1ccccc1)N(C(=O)Cc1ccc3c(c1)OCO3)CCC2,0
CSc1cccc(NC(=O)Cn2c(-c3ccc(Cl)cc3)nc(C)c(CCO)c2=O)c1,0
CNCCN1C(=O)CC[C@H]2CN(C(=O)CN3CC(=O)NC3=O)CC[C@H]21,0
COc1ccc(-c2ccnc3nc(CCc4ccc(OC)c(OC)c4)nn23)cc1,25µM
COc1ccc(-c2noc(C(=O)O)c2[C@@H](C)NC(=O)c2ccc3c(c2)OCO3)cc1,0
Cc1ccc(C(=O)CSc2nc(-c3ccccc3)nc3c2CCCC3)cc1,0
COc1cccc(C(=O)N2CCC(N3C[C@H](O)C[C@H]3C(=O)N3CCc4ccccc43)CC2)c1,0
Cn1c(=O)c2c(nc(NCCc3ccccc3)n2Cc2ccc(Cl)c(Cl)c2)n(C)c1=O,0
Cc1nc2c(OCC(=O)c3ccccc3)cccn2c(=O)c1-c1cc(C)n(-c2ccc(Cl)cc2)n1,16µM
CC(Oc1ccccc1)C(=O)N1CC(Oc2cccc(-c3nc(-c4ccccc4)no3)c2)C1 (stereo not given),22µM
O=C(CCc1nnn2c1CN(C(=O)c1ccccc1)CC2)N1CCOCC1,0
COC[C@@H]1CN(c2ncccn2)C[C@H]1C(=O)N1CCOCC1,25µM
COCCN1CC2(CCC1=O)CCN(C(=O)C(C)SC)CC2 (stereo not given),0
CCN(CC)c1ccc(C(=O)NCc2nnc3ccc(-c4ccc(C)cc4)nn23)cc1,0
Cc1cccc(CN2C(=O)N(c3ccc(C(C)C)cc3)S(=O)(=O)c3ccccc32)c1,0
COc1ccc(F)cc1-c1ccc(C(=O)NCCCn2ccnc2C(C)C)cn1,28µM
COc1ccc(C(=O)NCc2nnc3cc(-c4nc(C)no4)ccn23)cc1F,7.9µM
CCCCNC(=O)C1CCCN(C2CCN(C3Cc4ccccc4C3)CC2)C1 (stereo not given),0
O=C(NC1CCC1)C1CCCN(C2CCN(C3Cc4ccccc4C3)CC2)C1 (stereo not given),0
SMILES,KDM5B inh
COc1cccc(C(=O)N2CCN(C(C(=O)O)c3ccc(O)cc3)CC2)c1 (stereo not given),0
NC(=O)[C@@H]1CCCN1CC[C@H]1CN(C(=O)c2ccnc(Cl)c2)CC[C@H]1CC(=O)O,0
Cc1nn(C)c(C(=O)N[C@H]2CCOC[C@H]2C2CCOCC2)c1Cl,0
CN(Cc1ccsc1)CC1(O)CCCN(CCCc2ccccc2)C1=O (stereo not given),0
O=C(O)C1c2nc[nH]c2CCN1C(=O)CCN1CCCCC1 (stereo not given),0
CC1(C(=O)NCc2cc(F)ccc2F)CCCCC(=O)N1 (stereo not given),0
COc1cc2c(cc1OC)C(C[C@H]1CN(C(=O)c3ccc4c(c3)OCO4)CC[C@H]1CC(=O)O)=NCC2,32µM
COc1ccccc1CNC(=O)Cn1c(=O)c2c(ncn2C)n(C)c1=O,0
Cc1cc(C(=O)NNc2ccc(C)c(C)c2)no1,0
CN(c1ccccc1)c1ccc2nnc(-c3cc(C(=O)NCc4ccncc4)ccn3)n2n1,32µM
CNC(=O)CCn1ncc2cc(OCc3ccccc3-c3cc(F)ccc3OC(C)C)ccc21,0
CC(C)c1nnc2ccc(NCc3ccccc3Cl)nn12,0
COc1ccc(Cl)cc1-c1ccc2c(c1)C(=O)N1CCN(C(=O)c3ccco3)C[C@H]1C(=O)N2,35µM
COc1ccc(-c2c(C)nn3c(-c4ccccc4)cc(C)nc23)cc1OC,0
CC(=O)N[C@@H]1C=C[C@@H](c2c(C)nn(-c3ccc(C(F)(F)F)cc3)c2C)C1,0
O=C(Nc1ccccc1C(F)(F)F)c1cccc(Cl)c1,0
O=C(NCc1ccccn1)[C@H]1CN(Cc2ccccc2)C[C@H]1C(=O)O,0
COc1cc2c(cc1OC)C(C[C@H]1CN(C(=O)C(=O)O)CC[C@H]1CC(=O)O)=NCC2,0
COc1ccc(-c2nn(-c3ccc(F)cc3F)c3c2cnc2ccc(F)cc23)cc1,0
COc1ccc2c(c1)CCN=C2C[C@H]1CN(C(=O)Cc2cccs2)CC[C@H]1CC(=O)O,35µM
CCc1noc(-c2cn(C3CCN(C(=O)c4ccc(F)c(F)c4)C3)nn2)n1 (stereo not given),0
CCOC(=O)CCCOc1cccn2c(=O)c(-c3cc(C)n(-c4ccccc4)n3)c(C)nc12,25µM
COc1ccccc1N1CCN(c2cc(C)nc3nc(-c4ccc(C)cc4)nn23)CC1,0
COc1ccc(/C=C/C(=O)c2ccc(C(C)(C)C)cc2)c(OC)c1OC,0
COCCn1ncc(N2CCC(NC(=O)C(C)c3ccccc3)CC2)cc1=O (stereo not given),0
SMILES,KDM5B inh
N#Cc1cccc(NC(=O)N2C[C@@H]3C[C@H](C2)c2ccc(-c4ccc(OC(F)(F)F)cc4)c(=O)n2C3)c1,0
CN(C)C[C@@H]1CN(S(C)(=O)=O)C[C@H]1NC(=O)c1nccn1C,0
CN(C)C[C@@H]1CN(c2ncccn2)C[C@H]1NC(=O)c1cccn1C,28µM
O=C(NCCn1cc(-c2cncnc2)nn1)c1ccc(F)cc1,0
CC(=O)Nc1ccc(S(=O)(=O)Nc2ccc3n(c2=O)C[C@H]2C[C@@H]3CN(Cc3cn(C)c4ccccc34)C2)cc1,0
NCCc1noc(Cc2ccccc2)n1,0
O=C(c1ccco1)N1CCCC1c1nc(C2CCOCC2)no1 (stereo not given),0
Cc1cc(C[C@@H]2COC[C@@H]2NC(=O)Cn2ncc3ccccc32)on1,0
Cc1cnc(C)c(-c2cc(O)c3c(c2)CN(C(=O)c2ccncn2)CCO3)n1,25µM
O=CNNC(=S)Nc1ccc(Br)cc1,0
Cc1ccc(S(=O)(=O)NCC(C)NC(=O)CN2CCOCC2)cc1 (stereo not given),0
O=C(NCCCN1CCOCC1)C1CC(=O)N(c2ccccc2)C1 (stereo not given),0
O=[N+]([O-])c1ccc(Br)c2ccncc12,0
CCC(Oc1ccccc1)C(=O)Nc1nnc(S(=O)(=O)Nc2ccccc2)s1 (stereo not given),0
COc1ccc2cc(-c3nc(-c4ccc(N(C)C)cc4)no3)c(=O)oc2c1,0
Cc1nn2c(c1-c1ccccc1-c1ccccc1)N(Cc1ccccc1)CCC2,32µM
Cc1ccc(Cl)cc1NC(=O)CCCn1c(=O)c2cccn2c2cccnc21,0
COc1cc(C2c3c(oc4ccccc4c3=O)C(=O)N2c2ccccn2)cc(OC)c1OC (stereo not given),0
Cc1cc(-c2ccccc2C(=O)NC2CCCCC2)on1,0
COc1cccc(CN2CCC3(CC2)NCCc2c3[nH]c3ccc(OC)cc23)c1,25µM
CC1(COc2cccnc2)COc2ccc(C(=O)NCc3ccc(F)cc3)cc2N1 (stereo not given),32µM
CCCN1CCc2[nH]cnc2C12CCN(C(=O)Cn1cc(C)c(=O)[nH]c1=O)CC2,0
Cc1ccc(C(=O)NCC(C)C)cc1C,0
CC(C)CCN1CCOc2cc(C(=O)NCCOc3ccccc3)ccc2C1,0
CCc1nc(NC(=O)C2CC(=O)N(c3n[nH]c4cccc(F)c34)C2)sc1C (stereo not given),0
COc1ccc(OC)c(S(=O)(=O)NCCS(=O)(=O)N2CCN(c3ccccc3F)CC2)c1,0
Cc1ccc(CN(C(=O)c2cc(=O)c3ccccc3o2)C2CCS(=O)(=O)C2)cc1 (stereo not given),0
Cc1noc(-c2ccn3c(CNC(=O)c4ccc5ccccc5n4)nnc3c2)n1,6.3µM
COc1ccccc1NC(=O)c1c(C)oc2ccn(Cc3ccc(F)cc3)c(=O)c12,32µM
